Active and inactive are the calls of the source. The calls were made as follows: active = hit-call score of the fitted dose curve at least 0.9, where 1 is the maximum; inactive = score below 0.9.

The source of these data is PubChem BioAssay (EPA / NIEHS).

Read-out in the test: Cyclin D1 (CCND1), CCND1 (gene 595)
Briefly: LTEA_HepaRG_CCND1: Life Technologies and Expression Analysis (LTEA) Assay for Cyclin D1 (CCND1) using HepaRG (AID 2283451).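 As to AC50: TaqMan qRT-PCR transcript level normalised to ACTB GAPDH and POLR2A housekeeping genes.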 The following applies: mRNA level, 48 h; actives raise or lower the signal. As to the method:
LTEA_HepaRG is a cell based, multiplexed-readout assay that uses HepaRG, a human liver cell line, with measurements taken at 48 hours after chemical dosing on a 96-well plate.LTEA_HepaRG_CCND1 is one of 102 assay component(s) measured in the LTEA HepaRG cell culture assay. It is a marker of Cell proliferation, survival, death.Data from the assay component LTEA_HepaRG_CCND1 was analyzed into 1 endpoint. This assay endpoint, LTEA_HepaRG_CCND1, was analyzed with bidirectional fitting relative to DMSO as the negative control and baseline of activity. Using a type of inducible reporter, measures of mRNA induction for gain or loss-of-signal activity can be used to understand regulation of transcription factor activity. To generalize the intended target to other relatable targets, this assay endpoint is annotated to the cell cycle intended target family, where the subfamily is Cell proliferation, survival, death.
A total of 1060 chemcials from the ToxCast library were tested in eight-point concentration-response experiments. Cell culture and cytotoxicity assays were conducted at Thermo Fisher Scientific's Custom Services facility (Madison, WI). A single lot of human HepaRG cells (Thermo Fisher Scientific, Frederick, MD) was used for the cell culture experiments. 96-well format collagen type I coated plates of human HepaRG cells were prepared using established methods. Briefly, cryopreserved HepaRG cells were thawed, plated at a density of approximately 100,000 cells/well in HepaRG Thaw, Plate, and General Purpose media (HPRG770, Thermo Fisher Scientific), and incubated for 48 hours. 0.5% DMSO was selected as vehicle control to balance the requisite need of DMSO in HepaRG cultures to maintain differentiation (for example, baseline metabolism, proportions of hepatocytes vs. cholangiocytes), while enabling further hepatic receptor pathway activation (for example, PXR and CAR) in response to chemical exposure. 48 hours after plating, the culture medium was replaced with HepaRG Serum-Free Incudtion Media. Cells were exposed to each test chemical in duplicate and maintained in CO2 incubators for another 48 hours. Chemical plates were thawed to room temperature and 200x concentrations of treatment groups were prepared. 8-point conentration-reponse curves were made with the highest exposure at 100 uM, followed by half-log dilutions, all in 0.5% DMSO. Each test plate contained variouse controls, induction positive controls (1mM phenobarbital), cytotoxicity positive controls ([…] aflatoxin B1), vehicle controls (0.5% DMSO), and total lysis controls (0.5% DMSO). Cell morphology images were taken using an Essen IncuCyte FLR automated microscope, with six 96-well plates imaged in about 24 minutes. Images were captured and exported and JPEG files. Spent culture media was transfered to black-well plates for the LDH assay, and remaining media was sorted at -80 C for later use. Cells were treated with RLT buffer and frozen until shipped for gene expression analysis. Total RNA was isolated from the cell suspension in 75 uL of Buffer RLT (Qiagen, Germantown, MD 20874) by Quintiles/Expression Analysis (Durham, NC) using a custom isolation procedure. Total RNA from each plate well was transferred to a preamplification plate. Fluidigm's 96.96 Dynamic ArrayTM (Fluidigm, Amsterdam, the Netherlands) technology was used for gene expression analyses by quantitative reverse transcription polymerase chain reaction (qRT-PCR, performed by Quintiles/Expression Analysis, Durham, NC)89. Standard TaqManTM Assays (Applied Biosystems/ThermoFisher Scientific, Foster City, CA) were used to assess the expression of 93 genes selected based on their selectivity and sensitivity to important hepatic receptors known to be modulated by environmental chemicals; importance in human hepatocyte functionality; and hepatotoxicity. […]
`CC(C)(C)c1csc(-c2cc3cc(OCc4ccccc4CC(=O)O)ccc3o2)n1`: the AC50 is 50 µM (active).
In the case of `Cc1oc2c(NC(=O)c3c(Cl)cccc3Cl)cccc2c1C(C)(C)O`, the compound was called inactive.
For the compound `CC(C)(C)c1cc(/C=C2\SC(N)=NC2=O)cc(C(C)(C)C)c1O`, the half-maximal activity concentration (AC50) is 39.3 µM (active).
Consider `CC(=O)N1CCN(c2ccc(OC[C@H]3CO[C@](Cn4ccnc4)(c4ccc(Cl)cc4Cl)O3)cc2)CC1`, for which the AC50 was 91.1 µM (active).
Take `CC/C(=C(/CC)c1ccc(O)cc1)c1ccc(O)cc1`: the concentration at half-maximal activity (AC50) is 80.3 µM (active).
As for `O=c1c(-c2ccc(O)cc2)coc2cc(O)cc(O)c12`, the call was inactive.
As for `O=C1CCC(C2CCCCC2)CC1`, the outcome was inactive.
Consider `CCCCOC(=O)CC(CC(=O)OCCCC)(OC(C)=O)C(=O)OCCCC`, for which the compound was called inactive.
Still for that read-out and setting: then `CCCOC(=O)c1cc(O)c(O)c(O)c1`, with “inactive”; and `Cc1ccc(C(C)C)cc1`, with “inactive”.
Regarding `CN(C)C(=O)C1(N2CCCCC2)CCN(CC[C@@]2(c3ccc(Cl)c(Cl)c3)CN(C(=O)c3ccccc3)CCO2)CC1`, the AC50 was 47.2 µM (active).
For the compound `CN1C(=O)N(c2ccccc2Br)Cc2cnc(Nc3ccc4c(c3)OCC(CO)O4)nc21` (stereo not given), the AC50 is 50 µM (active).
For the compound `COc1cc(C(=O)NC2CCN(C)CC2)ccc1Nc1ncc2c(n1)N(C1CCCC1)CC(F)(F)C(=O)N2C`, the half-maximal activity concentration (AC50) is 46.5 µM (active).
For `O=C1c2ccccc2C(=O)N1CCc1noc(-c2ccc(CN3CCCCCC3)s2)n1`, the compound was called inactive.
For the compound `CCCCCc1ccc(N)cc1`, the call was inactive.
For the compound `CN(C[C@@H](CC[N+]12CCC(C3CCCCC3)(CC1)CC2)c1ccc(Cl)c(Cl)c1)C(=O)c1cc(C(F)(F)F)cc(C(F)(F)F)c1`, the concentration at half-maximal activity (AC50) was 28.9 µM (active).
For the compound `Clc1ccccc1C(c1ccccc1)(c1ccccc1)n1ccnc1`, the AC50 is 82.1 µM (active).
Take `c1ccc2n[nH]nc2c1`: the compound was called inactive.
As to `Oc1ccc2ccccc2c1`, the call was inactive.
For the compound `O=C(O)Cc1cc(I)c(Oc2ccc(O)c(I)c2)c(I)c1`, the AC50 was 87.5 µM (active).
For the compound `CN1C(=O)CC[C@H]1c1cccnc1`, the outcome was inactive.
For the compound `Cc1cc(F)ccc1-c1cc(N2CC[C@@H](O)[C@H]2CO)ncc1N(C)C(=O)C(C)(C)c1cc(C(F)(F)F)cc(C(F)(F)F)c1`, the compound was called inactive.
On the same count and under the same terms, to `COc1ccc2cc(S(=O)(=O)N[C@H](CC(=O)N[C@H](Cc3ccc(CN4[C@H](C)CCC[C@@H]4C)cc3)C(=O)N(C)C(C)C)c3ccc4c(c3)OCO4)ccc2c1` belongs “inactive”; to `OCCO`, “inactive”; to `C[C@]12CC[C@@H]3c4ccc(O)cc4CC[C@H]3[C@@H]1CC[C@H]2O`, “inactive”.
For `CCCCCCCC[Si](OCC)(OCC)OCC`, the call was inactive.
Regarding `Oc1ccccc1`, the outcome was inactive.
Turning to `CCCCCCCCOc1ccc(C(=O)c2ccccc2)c(O)c1`, the outcome was inactive.
`CCOC(=O)O[C@H](C)OC(=O)c1ccc2c(c1)cc(C(=O)NC1CCN(C(C)C)CC1)n2Cc1cc(-c2ccc(Cl)s2)on1`: the compound was classed as inactive.
Turning to `CC(O)CC(C)(C)O` (stereo not given), the call was inactive.
Same read-out and setting: then `CCCCCCCCCCCO`, with “inactive”.
For the compound `Cc1c2ccccc2c(C)c2c1ccc1ccccc12`, the AC50 is 86.4 µM (active).
In the case of `O=C(Nc1ccc(Cl)cc1)Nc1ccc(Cl)c(Cl)c1`, the call was inactive.
Consider `C[C@]12CC[C@@H]3c4ccc(O)cc4CC[C@H]3[C@@H]1CCC2=O`, for which the call was inactive.
Take `O=C1O[C@H]([C@@H](O)CO)C(O)=C1O`: the compound was called inactive.
On the same count and under the same terms, to `Cc1cccc2ccccc12` belongs “inactive”; to `Cc1ccc2oc(CN(Cc3ccccc3)C(=O)Nc3c(F)cc(F)cc3F)c(-c3ccc(Cl)cc3)c2c1`, “inactive”; to `CCCCCCCCCCCCO`, “inactive”.
As for `Cc1cc2c(cc1C(F)(F)F)N(C(=O)Nc1ccc(Oc3cccnc3C)nc1)CC2`, the result was inactive.
Regarding `CC1(C)NC(=O)N(c2ccc([N+](=O)[O-])c(C(F)(F)F)c2)C1=O`, the outcome was inactive.

Broadly, the AC50 is the midpoint of the concentration-response curve, whichever way the signal moves.
